Source: PubChem BioAssay (National Center for Advancing Translational Sciences (NCATS))
Most compounds without a hit are left out; they make up all but 2.4% or so of the library.
POLI inh – DNA polymerase iota (human) inhibition; AID 588590; hit rate 1% among 390,000; Potency, µM (series often up to 115 µM), actives largely listed as inhibitors; Pol iota fluorescent replication assay, 10 min; Q9UNA4
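Fluorescent replication assay read twice, at 0 min and 10 min after adding 50 nM (final) substrate. Enzyme (10 nM) and compounds were first incubated 15 min at room temperature; enzyme-free buffer wells were negative controls.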
Pol beta inh – blocks human DNA polymerase beta activity | P06746 | Pol beta primer extension/strand displacement, fluorescence kinetic | Potency, µM (titrated, usually from 114 µM), usual class: inhibitors | hit rate 1.3% among 340,000
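Curves were derived by four-parameter Hill fits of normalized qHTS data. The kinetic fluorescent primer-extension read was taken at 0 and 10 min after 50 nM substrate, following a 15 min room-temperature preincubation of 10 nM enzyme with compounds.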
POLH inh – inhibitors of human DNA polymerase eta. Q9Y253. recombinant Pol eta, fluorescent DNA replication assay. Potency, µM (titrated, usually from 114 µM), actives largely listed as inhibitors. hit rate 1.2% among 390,000
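Pol eta (10 nM) was preincubated with compounds for 15 min at room temperature, after which fluorescent replication substrate (50 nM final) was added to start the reaction. Fluorescence was read kinetically at 0 and 10 min.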
FEN1 inh – inhibitors of human flap endonuclease 1 | P39748 | Recombinant FEN1 flap cleavage, fluorescence, 15 min | Potency, µM (highest dose often 114 µM), usual class: inhibitors | hit rate 0.35% among 390,000 | AID 588795; further: nearly all actives have a fitted effect of over 65% in size
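In this screen, 50 nM flap DNA substrate was added to 10 nM FEN1 pretreated with compound for 15 min at room temperature; cleavage was followed with reads at 0 and 15 min, and Hill fitting gave concentration–response parameters.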
WRN inhibitor – blocks human WRN helicase; WRN helicase unwinding, fluorescent forked duplex, kinetic; Potency, µM (top dose mostly 114 µM), hits mostly inhibitors; hit rate 0.46% among 360,000; AID 651768; Q14191; further: nearly all actives have a fitted effect of over 55% in size
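Fluorescence dequenching readout, ex 525 nm/em 598 nm, kinetic mode: forked duplex DNA (100 nM final) with adjacent fluorophore and quencher unwound by WRN (20 nM final) with 2 mM ATP. Compound preincubation 15 min, room temperature.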
POLK inh – inhibitors of human DNA polymerase kappa; purified Pol kappa, fluorescent DNA synthesis assay, 10 min; Potency, µM (doses to about 107 µM), actives largely listed as inhibitors; hit rate 0.53% among 400,000; AID 588579
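10 nM Pol kappa was preincubated with compounds for 15 min at room temperature. Reaction started with 50 nM (final) substrate. Fluorescence read kinetically at 0 and 10 min.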
Numbers stand for hits; - = inactive; ? = inconclusive; . = not tested or not shown; [ ] = dose if it differs, or a comment. The call rests on the fitted dose curve; in most records, active means well fitted curve in the direction sought with a large enough effect; inconclusive means small, poorly fitted or top-dose-only effect, or another doubt; inactive means no such curve, though single readings can be large; an effect the other way counts as inactive or inconclusive.

SMILES	POLI inh	Pol beta inh	POLH inh	FEN1 inh	WRN inhibitor	POLK inh
COc1ccc(/C=C2\SC(=S)N(CCC(=O)Nc3ccc(O)cc3)C2=O)cc1	-	-	-	-	-	-
Nc1cc(N)cc(-c2nc3ccccc3[nH]2)c1	-	-	?	-	-	-
COc1cccc(CNC(=O)C2CCN(C(=O)N3CCOc4ccc(Cl)cc43)CC2)c1OC	-	-	-	-	.	-
COC(=O)c1ccc2c(c1)C(C)(C)C(/C=C/c1ccc(OC)c(OC)c1OC)=[N+]2C	?	?	-	?	50µM	?
N#CCCn1c(=O)c(-c2ccccc2)nc2cnc(OCc3ccccc3)nc21	.	.	.	.	.	-
C(=C\c1nccc2ccccc12)/c1ccc(N2CCOCC2)cc1	-	.	.	-	.	-
CCOCCCN1C(=O)CN(C2CCCCCC2)C(=O)C1c1ccc(OC(C)C)c(OC)c1 (stereo not given)	-	-	-	-	.	-
CCOCCn1c(=O)c2c(nc3n2CCN3c2ccc(C)cc2)n(C)c1=O	-	.	-	-	-	-
CCOC(=O)N1CCN(CC(=O)Nc2nccs2)CC1	.	.	-	.	-	.
COC(=O)c1cc(=O)c(O)c2c(O)c(O)ccc2c1	.	.	.	.	.	1.1µM
CC1(C)CC(=O)C(C(C2=C(O)CC(C)(C)CC2=O)c2ccc(Br)s2)C(=O)C1 (stereo not given)	?	-	-	-	22µM	-
Cn1cc(/C=C/c2ccc3ccccc3n2)c2ccccc21	-	.	.	?	.	-
Cn1c(=O)c2[nH]c(SCCN3CCCCC3)nc2n(C)c1=S	?	.	-	-	-	-
COc1ccc2oc(C(=O)Nc3nccs3)c(C)c2c1	-	.	-	-	-	-
O=C(/C=C/c1ccc(Br)o1)NCc1ccccc1	?	0.708µM	-	-	-	?
COc1cc(/C=N/NC(=O)c2ccc(=O)[nH]n2)ccc1O	100µM	20µM	?	-	-	?
COc1ccc2oc(C(=O)OCC(=O)NCc3ccco3)c(C)c2c1	?	.	50µM	-	-	-
COc1cc(/C=C2\SC(=S)N(NS(=O)(=O)c3ccccc3)C2=O)cc(OC)c1OC	-	-	-	-	-	-
COc1ccc2c(c1)Cc1sc(NC(=O)c3ccccc3C)nc1-2	3.55µM	-	.	?	.	-
CN1N=C(C(C)(C)C)CC1=O	3.98µM	-	-	-	-[11.6 µM]	-
CCN(CC)S(=O)(=O)c1cccc(C(=O)N/N=C/c2ccccc2OCC(=O)O)c1	-	-	-	-	-	-
CCc1cccc(C)c1NC(=O)c1cnn(-c2ccc(OC)cc2)c1C1CCN(C(=O)OC(C)(C)C)CC1	-	-	-	-	.	-
O=c1cc(-c2ccccc2O)oc2c1ccc1ccccc12	.	.	.	.	.	-[19.4 µM]
COc1ccc(-c2nc(CSc3nncn4c3cc3sccc34)c(C)o2)cc1OC	?	?	-	-	.	-
O=[N+]([O-])c1cc(Cl)ccc1N1CCCC1	-	-	-	-	-	-
SMILES	POLI inh	Pol beta inh	POLH inh	FEN1 inh	WRN inhibitor	POLK inh
CSc1cccc(NC(=O)c2ccc3c(c2)CCCN3S(C)(=O)=O)c1	-	-	-	-	.	-
Cc1ccc2nc(-c3ccc(-c4ccccn4)s3)cn2c1	?	39.8µM	-	-	?	-
CN(C)c1ccc(/C=C/c2ccnc3ccccc23)c(F)c1	-	.	.	?	.	-
Cc1nc(-c2ccc(C(=O)O)cc2)cs1	-	79.4µM	-	-	-	-
Cc1cc2nc(-c3cccc(NC(=O)CSc4ccc(Cl)cc4)c3)oc2cc1C	-	-	-	-	.	-
Cc1ccc(NC(=O)C(Cc2ccccc2)N2Cc3ccccc3C2=O)cc1Cl (stereo not given)	-	-	-	-	.	-
CCc1ccccc1NC(=O)c1ccc2nc(C(C)C)oc2c1	-	-	-	-	.	-
C=CCOc1ccc(/C=C2\SC(=S)N(NS(=O)(=O)c3ccc(C)cc3)C2=O)cc1	?	?	50µM	-	?	-
COc1ccc(-n2c(=O)c3c4c(sc3n(Cc3cc(=O)n5c(C)cccc5n3)c2=O)CCC4)c(OC)c1	79µM	-	?	-	.	-
COc1ccc(O)cc1CN1CCN(c2ncc(Cc3ccccc3)cn2)CC1	.	.	.	.	-	.
O=S(=O)(Nc1nc(-c2ccccc2)cs1)c1cc(Cl)ccc1Cl	?	44.7µM	?	-	-	-
CC1(C)SC2C(N3C(=O)C(c4ccccc4)NC3(C)C)C(=O)N2C1C(=O)O (stereo not given)	.	.	.	.	.	7.1µM
O=C(N/N=C/C(Br)=C\c1ccccc1)c1ccc2nc[nH]c2c1	?	13µM	?	-	-	-
C=CCNS(=O)(=O)c1cc2c3c(c1)CCN3C(=O)CC2	28µM	-	-	?	-[11.6 µM]	79µM
COc1cccc(C2=CC(c3ccccc3F)n3ncc(C(=O)Nc4ccc(C)cc4)c3N2)c1 (stereo not given)	-	28.2µM	-	-	.	-
CCNc1ncc2nc(-c3ccc(F)cc3)c(=O)n(C)c2n1	.	.	.	.	.	-
C=CCOc1ccc(/C=C2\SC(=S)N(NS(=O)(=O)c3ccccc3)C2=O)cc1	?	?	25µM	-	-[11.6 µM]	-
FC(F)(F)c1cc(CN2CC3(CCNCC3)C2)cc(C(F)(F)F)c1	.	.	.	.	.	-
S=C(Nc1cccnc1)Nc1cccc2cnccc12	?	-	-	-	-	-
CC1O[C@@H](O[C@H]2C(Oc3cc(O)c4c(=O)cc(-c5ccc(O)cc5)oc4c3)OC(CO)C(O)C2O)C(O)C(O)C1O (stereo not given in full)	.	.	.	.	.	-
CCC(CC)C(=O)N1c2ccccc2C(C)(c2ccccc2)CC1(C)C (stereo not given)	?	-	-	-	.	-
CCC(=O)N1CCc2cc(S(=O)(=O)CCC(=O)N3CCN(c4ccccc4)CC3)ccc21	-	-	-	-	-	-
O=C(CCCn1c(=O)c2cccn2c2ccccc21)Nc1cccc(Cl)c1	-	45µM	.	-	.	-
Cc1cc(C)cc(NC(=O)Cn2nnc(C(=O)NCCc3ccccc3)c2N)c1	?	?	-	-	-[11.6 µM]	-
C#CCNC(=O)C1=C[C@H](c2ccc(C#C)cc2)C[C@H](OCc2ccc(CO)cc2)O1	?	.	45µM	-	-	?
Cc1ccc(NC(=O)COC(=O)/C=C/c2ccc(Br)o2)cc1S(=O)(=O)N(C)C	45µM	-	-	-	-[11.6 µM]	?
Oc1ccc(Nc2nc(NCC3CCCO3)c3ccccc3n2)cc1 (stereo not given)	-	?	-	?	35µM	-
COc1ccc(CCNC(=O)CSc2ccsc2[N+](=O)[O-])c(OC)c1	?	?	45µM	-	-[11.6 µM]	-
